From PubChem BioAssay (Tox21)
Results filed as inconclusive are left out. Calls of active or inactive are those of the source. Unless noted, the call rests on the fitted dose curve; in most records, active means well fitted curve in the direction sought with a large enough effect in the repeat runs; inconclusive means weak or mixed curves; inactive means no such curve, though single readings can be large; an effect the other way counts as inactive or inconclusive.

Assays:
[1] = qHTS assay to identify small molecule agonists of the RXR signaling pathway - cell viability counter screen (AID 1159529); further: nearly all actives have a fitted effect of over 50% in size; further: potency means the concentration at half of the fitted maximal effect
Procedure, shortened: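 RXR-alpha-UAS-bla HEK 293T cells in medium with 2% charcoal-stripped FBS were pre-incubated 5 hr, then compound-treated 16 hr at 37 C. Viability was read by CellTiter-Glo luminescence in the same wells as the beta-lactamase assay, with tetraoctyl ammonium bromide as positive control.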

[2] = qHTS assay to identify small molecule antagonists of the retinoid acid receptor (RAR) signaling pathway - cell viability counter screen (AID 1159551); further: nearly all actives have a fitted effect of over 35% in size; further: potency means the concentration at half of the fitted maximal effect
Procedure, shortened: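 Measured by luminescent ATP detection, viability reflects C3RL4 cells treated 6 h at 37 C with test chemicals in the presence of 1 uM (final) retinol.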

[3] = qHTS assay to identify small molecule antagonists of the estrogen related receptor (ERR) signaling pathway from Tox21 library - cell viability counter screen (AID 1224834); further: nearly all actives have a fitted effect of over 30% in size; further: potency means the concentration at half of the fitted maximal effect
Procedure, shortened: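 Seeded ERR cells were rested 6 h at 37 C/5% CO2 before compounds, positive and negative controls or DMSO were added. Incubation continued for 17.5 h, and viability was then quantified by CellTiter-Fluor fluorescence.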

[4] = qHTS assay to identify small molecule agonists of the constitutive androstane receptor (CAR) signaling pathway - cell viability counter screen (AID 1224836); further: nearly all actives have a fitted effect of over 45% in size; further: potency means the concentration at half of the fitted maximal effect
Procedure, shortened: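 HepG2 cells stably carrying hCAR and a CYP2B6-2.2kb reporter; 15-concentration compounds plus PK11195 (final 0.75 uM), 23 hr at 37 C/5% CO2. Viability read by CellTiter-Fluor fluorescence.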

[5] = qHTS assay to identify small molecule antagonists of the constitutive androstane receptor (CAR) signaling pathway - cell viability counter screen (AID 1224837); further: nearly all actives have a fitted effect of over 45% in size; further: potency means the concentration at half of the fitted maximal effect
Procedure, shortened: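 To flag cytotoxic false antagonists, HepG2 hCAR/CYP2B6-2.2kb cells were treated 23 hr with 15-concentration compound series and 50 nM CITCO at 37 C/5% CO2; CellTiter-Fluor fluorescence was the measured end point.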

[6] = biological target: Nuclear receptor subfamily 1 group I member 3 (Homo sapiens) (UniProt Q14994); assay: qHTS assay to identify small molecule antagonists of the constitutive androstane receptor (CAR) signaling pathway (AID 1224838);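 further: HepG2 cells stably expressing hCAR with CYP2B6 luciferase reporter stimulated by CITCO; nearly all actives have a fitted effect of over 40% in size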; further: potency means the concentration at half of the fitted maximal effect
Nuclear receptor subfamily 1 group I member 3 (Homo sapiens), sequence (Q14994 whole entry, looked up): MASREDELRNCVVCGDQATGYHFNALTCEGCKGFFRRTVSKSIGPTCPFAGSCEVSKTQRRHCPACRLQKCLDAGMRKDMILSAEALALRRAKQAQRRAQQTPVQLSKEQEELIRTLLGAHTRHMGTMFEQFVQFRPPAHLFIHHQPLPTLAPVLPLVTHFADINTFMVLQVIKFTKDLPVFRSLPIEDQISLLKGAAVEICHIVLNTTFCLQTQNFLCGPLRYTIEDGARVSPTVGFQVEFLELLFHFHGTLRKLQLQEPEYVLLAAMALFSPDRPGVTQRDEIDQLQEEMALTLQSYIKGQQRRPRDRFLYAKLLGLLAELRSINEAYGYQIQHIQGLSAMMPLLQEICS
Procedure, shortened: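 Human hepatoma HepG2 cells expressing hCAR and a CYP2B6 promoter (2.2 kb) luciferase construct; compound titration (15 points) with 50 nM CITCO final, 24 h at 37 C/5% CO2; luminescence via ONE-Glo after 30 min at room temperature.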

[7] = biological target: Nuclear receptor subfamily 1 group I member 3 (Homo sapiens) (UniProt Q14994); assay: qHTS assay to identify small molecule agonists of the constitutive androstane receptor (CAR) signaling pathway (AID 1224839); further: nearly all actives have a fitted effect of over 15% in size; further: potency means the concentration at half of the fitted maximal effect;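 on activation: HepG2 cells stably carrying human CAR and a CYP2B6 luciferase reporter; series mostly up to about 92 µM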
Procedure, shortened: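 HepG2 cells stably co-transfected with hCAR and a CYP2B6-2.2kb luciferase reporter; compounds at 15 concentrations with 0.75 uM PK11195 present. After 24 hr at 37 C, luciferase read by ONE-Glo luminescence.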

[8] = qHTS assay to identify small molecule antagonists of the estrogen related receptor signaling pathway with the pleiotropic PPARgamma coactivator (PGC) from Tox21 10K library - cell viability counter screen (AID 1224840; active means well fitted cell-killing curve with a large enough effect in the repeat runs, not every such curve was filed as active; further: nearly all actives have a fitted effect of over 40% in size; further: potency means the concentration at half of the fitted maximal effect)
Procedure, shortened: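 Seeded PGC/ERR cells (2,000/well, 6 h, 37 C/5% CO2) get compound by pin tool; 17.5 h incubation at 37 C; CellTiter-Fluor added, 30 min, fluorescence measured.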

[9] = biological target: Thyrotropin receptor (Homo sapiens) (UniProt P16473); assay: qHTS assay to identify small molecule agonists of the thyroid stimulating hormone receptor (TSHR) signaling pathway (AID 1224843; calls by dose curve; further: nearly all actives have a fitted effect of over 45% in size; further: potency means the concentration at half of the fitted maximal effect)
Thyrotropin receptor (Homo sapiens), sequence (P16473 whole entry, looked up): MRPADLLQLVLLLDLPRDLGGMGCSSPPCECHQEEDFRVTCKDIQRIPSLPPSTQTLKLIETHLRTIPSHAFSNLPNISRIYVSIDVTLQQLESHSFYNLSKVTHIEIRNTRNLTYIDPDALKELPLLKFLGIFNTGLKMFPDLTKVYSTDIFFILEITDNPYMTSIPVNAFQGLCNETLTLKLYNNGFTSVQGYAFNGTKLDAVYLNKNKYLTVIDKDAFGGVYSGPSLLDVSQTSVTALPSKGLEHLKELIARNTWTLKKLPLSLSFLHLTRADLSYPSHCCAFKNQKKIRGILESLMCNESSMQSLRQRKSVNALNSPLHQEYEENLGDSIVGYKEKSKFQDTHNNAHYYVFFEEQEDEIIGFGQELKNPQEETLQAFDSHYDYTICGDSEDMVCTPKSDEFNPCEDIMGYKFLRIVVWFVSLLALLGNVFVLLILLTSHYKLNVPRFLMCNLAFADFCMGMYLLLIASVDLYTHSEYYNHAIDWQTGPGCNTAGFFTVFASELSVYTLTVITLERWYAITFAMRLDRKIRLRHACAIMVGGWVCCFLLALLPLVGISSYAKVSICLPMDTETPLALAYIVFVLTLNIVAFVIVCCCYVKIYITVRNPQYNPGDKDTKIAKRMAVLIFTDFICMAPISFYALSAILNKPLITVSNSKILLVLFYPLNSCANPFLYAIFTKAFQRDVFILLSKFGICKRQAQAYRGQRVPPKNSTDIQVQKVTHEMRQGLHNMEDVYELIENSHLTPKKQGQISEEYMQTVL
Procedure, shortened: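 Using 15 concentrations per compound in triplicate, cAMP production was monitored in TSHR-HEK293 cells after 30 min compound incubation at RT; HTRF reagents followed, with fluorescence intensity recorded after 1 h.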

[10] = biological target: Luciferin 4-monooxygenase (Photinus pyralis) (UniProt P08659); assay: qHTS assay to identify small molecule inhibitors of firefly luciferase (AID 1224835); further: nearly all actives have a fitted effect of over 25% in size; further: potency means the concentration at half of the fitted maximal effect
Luciferin 4-monooxygenase (Photinus pyralis), sequence (P08659 whole entry, looked up): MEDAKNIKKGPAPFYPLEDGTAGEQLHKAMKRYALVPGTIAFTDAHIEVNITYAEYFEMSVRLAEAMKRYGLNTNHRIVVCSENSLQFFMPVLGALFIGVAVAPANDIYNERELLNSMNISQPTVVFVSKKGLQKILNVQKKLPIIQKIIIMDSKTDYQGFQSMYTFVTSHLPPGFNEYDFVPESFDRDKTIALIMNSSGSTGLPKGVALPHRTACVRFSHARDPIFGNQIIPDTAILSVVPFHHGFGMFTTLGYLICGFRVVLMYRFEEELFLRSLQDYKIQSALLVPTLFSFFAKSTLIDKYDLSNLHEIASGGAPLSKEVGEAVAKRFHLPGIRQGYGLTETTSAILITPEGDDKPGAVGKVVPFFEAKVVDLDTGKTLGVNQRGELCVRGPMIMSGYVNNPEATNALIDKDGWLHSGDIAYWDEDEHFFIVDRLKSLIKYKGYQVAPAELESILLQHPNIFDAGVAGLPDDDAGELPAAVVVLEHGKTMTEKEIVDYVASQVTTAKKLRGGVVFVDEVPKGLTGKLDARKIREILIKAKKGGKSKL
Procedure, shortened: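 Quantitative HTS format; KM concentrations of both substrates. Purified P. pyralis FLuc activity quantified from luminescence images.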

[11] = qHTS assay to identify small molecule antagonists of the retinoic acid receptor (RAR) signaling pathway (AID 1159552; further: nearly all actives have a fitted effect of over 50% in size; further: potency means the concentration at half of the fitted maximal effect)
Procedure, shortened: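 Retinol signaling pathway inhibitors screened in C3RL4 RARE-luciferase reporter cells seeded overnight at 37 C, then compounds added with 1 uM (final) retinol as pathway substrate. After 6 hr at 37 C, luciferase luminescence read after 30 min at room temperature.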

[12] = qHTS assay to identify small molecule antagonists of the estrogen related receptor (ERR) signaling pathway - cell viability counter screen (AID 1224818); further: series mostly up to about 46 µM
Procedure, shortened: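 Compounds dissolved in DMSO were applied to ERR cells seeded at 2,000 per well 6 h earlier. Cell viability followed 17.5 h later via 30-min CellTiter-Fluor fluorescence.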

[13] = qHTS assay to identify small molecule antagonists of the estrogen related receptor (ERR) signaling pathway (AID 1224819;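 further: luminescence from an ERR-driven luciferase reporter measured with One-Glo reagent; series mostly up to about 46 µM; nearly all actives have a fitted effect of over 50% in size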)
Procedure, shortened: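 Compounds dissolved in DMSO were pin-transferred onto ERR cells that had been plated 6 h earlier, and cells were then incubated 18 h at 37 C; signal was luciferase luminescence via One-Glo.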

[14] = qHTS assay to identify small molecule agonists of the estrogen related receptor (ERR) signaling pathway (AID 1224820)
Procedure, shortened: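 Luminescence readout (One-Glo, 30 min RT) from NTP-supplied ERR cell line exposed to compounds for 18 h at 37 C. Cells seeded 2,000 per well and pre-incubated 6 h before pin-tool compound transfer.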

[15] = test system: estrogen-related receptor alpha (ERRalpha) with PGC-1alpha coactivator, human; assay: qHTS assay to identify small molecule antagonists of the estrogen related receptor signaling pathway with the pleiotropic PPARgamma coactivator (PGC) (AID 1224821; calls by dose curve;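 further: series mostly up to about 46 µM; lower luminescence signal means antagonism of PGC/ERR signalling; nearly all actives have a fitted effect of over 50% in size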)
Procedure, shortened: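 PGC/ERR reporter cells; 6 h pre-incubation 37 C/5% CO2; pin-tool compound in DMSO, 18 h 37 C; One-Glo added, 30 min RT; luminescence read. qHTS antagonist mode.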

[16] = qHTS assay to identify small molecule antagonists of the estrogen related receptor signaling pathway with the pleiotropic PPARgamma coactivator (PGC) cell viability counter screen (AID 1224822; further: series mostly up to about 46 µM)
Procedure, shortened: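 Counter screen for cell viability: PGC/ERR cells, 6 h pre-incubation after plating, 17.5 h compound exposure at 37 C, fluorescence from CellTiter-Fluor after 30 min.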

[17] = qHTS assay to identify small molecule antagonists of the estrogen related receptor signaling pathway with the pleiotropic PPARgamma coactivator (PGC) from Tox21 10K library (AID 1224841; call rule not given here)
Procedure, shortened: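 Test chemicals dissolved in DMSO were applied to pre-incubated (6 h) PGC/ERR cells at 2,000 cells/well for an 18 h, 37 C treatment; reporter luminescence was then read using One-Glo.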

[18] = qHTS assay to identify small molecule agonists of the retinoic acid receptor (RAR) signaling pathway (AID 1159553); further: potency means the concentration at half of the fitted maximal effect
Procedure, shortened: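 6 hr compound exposure (DMSO vehicle) of overnight-plated C3RL4 RARE-luc cells at 37 C; luminescence quantified after 30 min RT with luciferase reagent.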

[19] = qHTS assay to identify small molecule agonists of the estrogen related receptor signaling pathway with the pleiotropic PPARgamma coactivator (PGC) from Tox21 10K library (AID 1224842); further: nearly all actives have a fitted effect of over 15% in size
Procedure, shortened: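 PGC/ERR reporter cells (NTP line) were seeded 2,000 per well, rested 6 h at 37 C/5% CO2, then pin-dosed with compounds in DMSO for 18 h at 37 C; luciferase read by One-Glo luminescence after 30 min at room temperature.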
On the % scale 0 is the no-effect control and ±100 the full control effect.

C/C=C/C=C/C(=O)O
inactive: Potency [1] | Potency [2] | Potency [3] | Potency [4] | Potency [5] | Potency [6] | Potency [7] | Potency [8] | Potency [9]

CN1CCC[C@H]1c1cccnc1
inactive: Potency [1] | Potency [2] | Potency [3] | Potency [10] | Potency [4] | Potency [5] | Potency [8]

Nc1ccc(S(N)(=O)=O)cc1
inactive: Potency [1] | Potency [2] | Potency [4] | Potency [5] | Potency [7] | Potency [8] | Potency [9]

COc1ccc(OC(F)(F)F)cc1CN[C@H]1CCCN[C@H]1c1ccccc1
inactive: Potency [2] | Potency [10] | Potency [7]
active: Potency [4] 61.1 µM | Potency [5] 54.5 µM | Potency [8] 54.5 µM

CNNCc1ccc(C(=O)NC(C)C)cc1
inactive: Potency [1] | Potency [2] | Potency [3] | Potency [4] | Potency [5] | Potency [8] | Potency [9]

CN[C@H]1CC[C@@H](c2ccc(Cl)c(Cl)c2)c2ccccc21
inactive: Potency [2] | outcome [12] | Potency [13] | outcome [14] | outcome [15] | Potency [16] | Potency [10] | Potency [4] | Potency [5] | Potency [7] | Potency [17]
active: Potency [11] 26.6 µM | Potency [3] 29.8 µM | Potency [8] 26.6 µM

Nc1ccc2c(c1)CN1C(=O)c3ccccc3C1=N2
active: Potency [2] 14.6 µM | Potency [18] 0.366 µM | Potency [10] 0.213 µM | Potency [7] 0.184 µM
inactive: activity, negative = inhibition [11] -41% [at 19 µM] | activity, negative = inhibition [6] -44.6% [at 19 µM] | activation [9] -0.704% [at 19 µM]

COc1ccc2cc(S(=O)(=O)N[C@H](CC(=O)N[C@H](Cc3ccc(CN4[C@H](C)CCC[C@@H]4C)cc3)C(=O)N(C)C(C)C)c3ccc4c(c3)OCO4)ccc2c1
inactive: Potency [18] | Potency [10] | Potency [7] | Potency [19] | Potency [9]
active: Potency [1] 2.32 µM | Potency [11] 51.6 µM | Potency [3] 51.6 µM | Potency [4] 23 µM | Potency [5] 25.8 µM | Potency [6] 41 µM | Potency [8] 29 µM

O=C1c2c(O)cccc2Cc2cccc(O)c21
inactive: Potency [1] | Potency [2] | Potency [10] | Potency [4] | Potency [5] | Potency [8] | Potency [9]

O=CC(=O)c1ccccc1
active: Potency [6] 68.7 µM | Potency [9] 27.3 µM
inactive: Potency [1] | Potency [11] | Potency [18] | Potency [10] | Potency [4] | Potency [5] | Potency [7] | Potency [8] | Potency [17]

CC(O)(P(=O)(O)O)P(=O)(O)O
inactive: Potency [1] | Potency [2] | Potency [3] | Potency [10] | Potency [4] | Potency [5] | Potency [8] | Potency [9]
